Measurements published in the supplement of paper PMC10849652.
The full data set covers some 8,800 targets. This sample favours those with a hit. About 0.5% of all pairs of compound and target were hits. A number with no mark means an inactive call.

Columns and labels:
Experiment in all cases: log2 fold change, soluble protein after heating vs DMSO (PISA); higher = thermal stabilisation; K562 lysate, 10 uM; active = over 0.2 and 3.5 SD of the protein, either way, in both replicates (recomputed)
[1] = compound: C=CC(=O)N1CCC[C@@H](n2nc(-c3ccc(Oc4ccccc4)cc3)c3c(N)ncnc32)C1 [ibrutinib]
Procedure, shortened: (§1)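 The values are log-two fold changes in thermal stability compared with solvent controls and come from duplicates. They were obtained by TMTpro 16plex LC-MS/MS, with channel sums equalised, on the supernatant after 21,000xg for 90 min. That supernatant came from crude K562 extract at 1 mg/mL protein treated with 10 μM compound for 30 min, heated for 3 min across 48°C-58°C, pooled and brought to 0.5% NP-40 at 4°C.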

[2] = compound: CC(=O)c1cnc2ccc(-c3cc(Cl)c(O)c(Cl)c3)nc2c1N[C@H]1CC[C@H](CN(C)C)CC1
Procedure, shortened: as §1

[3] = compound: CC(C)(C)Cn1c(N)nc2ccc(-c3[nH]c(C(C)(C)C)nc3-c3ccc(F)cc3)nc21 [ralimetinib]
Procedure, shortened: as §1

[4] = compound: CC(C)(O)CC(=O)NCCn1ccc2ncnc(Nc3ccc(Oc4cccc(C(F)(F)F)c4)c(Cl)c3)c21
Procedure, shortened: as §1

[5] = compound: CC(C)C1=C2N=C(C=C(N2N=C1)NCC3=CC=CC=C3)NCCCCCCN
Procedure, shortened: as §1

[6] = compound: CC1=C(C(CC(=O)N1)C2=CC=C(C=C2)C(F)(F)F)C(=O)NC3=C(C=C4C(=C3)C=NN4)F
Procedure, shortened: as §1

[7] = compound: CC1=C(C2=C(C=C1)C(=O)C3=CC=CC=C3N2CCCN)C
Procedure, shortened: as §1

[8] = compound: CC1=C(C=C(C=C1)NC(=O)C2=CC(=CC=C2)C(C)(C)C#N)NC3=CC4=C(C=C3)N=CN(C4=O)C
Procedure, shortened: as §1

[9] = compound: CC1=C(C=C(C=C1)NC(=O)C2=CC(=CC=C2)N(C)C)NC(=O)C3=CC=C(C=C3)O
Procedure, shortened: as §1

[10] = compound: CC1=CC=C(C=C1)SC2=C3C=C(SC3=CN=C2)C(=O)N
Procedure, shortened: as §1

[11] = compound: CCCS(=O)(=O)Nc1ccc(F)c(C(=O)c2c[nH]c3ncc(-c4ccc(Cl)cc4)cc23)c1F [vemurafenib]
Procedure, shortened: as §1

[12] = compound: CCCS(=O)(=O)Nc1ccc(F)c(C(=O)c2c[nH]c3ncc(Cl)cc23)c1F
Procedure, shortened: as §1

[13] = compound: CCN(CCCOc1ccc2c(Nc3cc(CC(=O)Nc4cccc(F)c4)[nH]n3)ncnc2c1)CCOP(=O)(O)O [barasertib]
Procedure, shortened: as §1

[14] = compound: CC[C@@H]1C(=O)N(C)c2cnc(Nc3ccc(C(=O)NC4CCN(C)CC4)cc3OC)nc2N1C1CCCC1
Procedure, shortened: as §1

[15] = compound: CC[C@@H]1C(=O)N(C)c2cnc(Nc3ccc(C(=O)N[C@H]4CC[C@H](N5CCN(CC6CC6)CC5)CC4)cc3OC)nc2N1C(C)C [volasertib]
Procedure, shortened: as §1

[16] = compound: CCn1c(C(=O)N(C2CC2)C2CC2)cc2c3c(ncn3C)c(Nc3cc(C)n(C)n3)nc21
Procedure, shortened: as §1

[17] = compound: CCn1cc(-c2ccnc3[nH]c(-c4cccc(CN(C)C)c4)cc23)c(-c2ccc(NC(=O)N(C)C)cc2)n1
Procedure, shortened: as §1

[18] = compound: CN1CCC(CNc2ccc3ncc(-c4cccc(OC(F)(F)F)c4)n3n2)CC1
Procedure, shortened: as §1

[19] = compound: CN1CCN(CCOc2cc(OC3CCOCC3)c3c(Nc4c(Cl)ccc5c4OCO5)ncnc3c2)CC1 [saracatinib]
Procedure, shortened: as §1

[20] = compound: CN1CCN(c2nc(C3=C(c4c[nH]c5ccccc45)C(=O)NC3=O)c3ccccc3n2)CC1 [sotrastaurin]
Procedure, shortened: as §1

Target: PDCD4 (UniProt Q53EL6)
UniProt Q53EL6, sequence (Q53EL6 whole entry, looked up): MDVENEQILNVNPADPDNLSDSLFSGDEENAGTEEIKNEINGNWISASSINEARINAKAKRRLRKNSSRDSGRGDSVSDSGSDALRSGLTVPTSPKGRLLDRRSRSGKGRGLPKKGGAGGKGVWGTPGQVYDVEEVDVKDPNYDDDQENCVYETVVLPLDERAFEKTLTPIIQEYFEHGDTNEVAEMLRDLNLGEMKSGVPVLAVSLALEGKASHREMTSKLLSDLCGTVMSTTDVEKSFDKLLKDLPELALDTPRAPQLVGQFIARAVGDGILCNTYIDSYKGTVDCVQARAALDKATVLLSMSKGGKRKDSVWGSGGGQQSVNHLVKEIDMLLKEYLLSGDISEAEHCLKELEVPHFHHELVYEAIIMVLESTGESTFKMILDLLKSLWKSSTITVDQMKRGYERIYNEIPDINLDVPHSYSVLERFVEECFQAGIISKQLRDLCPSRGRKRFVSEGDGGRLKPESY
- log2 fold change [1]: -0.002
- log2 fold change [2]: -0.002
- log2 fold change [3]: 0.025
- log2 fold change [4]: -0.032
- log2 fold change [5]: 0.007
- log2 fold change [6]: 0.025
- log2 fold change [7]: -0.003
- log2 fold change [8]: 0.032
- log2 fold change [9]: 0.007
- log2 fold change [10]: 0.011
- log2 fold change [11]: 0.014
- log2 fold change [12]: 0.02
- log2 fold change [13]: 0.024
- log2 fold change [14]: -0.023
- log2 fold change [15]: -0.03
- log2 fold change [16]: 0.029
- log2 fold change [17]: -0.029
- log2 fold change [18]: -0.013
- log2 fold change [19]: 0.009
- log2 fold change [20]: 0.001

Target: PPCDC (UniProt Q96CD2)
UniProt Q96CD2, sequence (Q96CD2 whole entry, looked up): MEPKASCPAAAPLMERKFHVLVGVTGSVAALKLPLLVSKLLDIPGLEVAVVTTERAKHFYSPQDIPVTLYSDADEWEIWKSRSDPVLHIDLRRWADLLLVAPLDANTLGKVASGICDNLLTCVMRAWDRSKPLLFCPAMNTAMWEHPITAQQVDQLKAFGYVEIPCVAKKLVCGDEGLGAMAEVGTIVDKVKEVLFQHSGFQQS
- log2 fold change [1]: 0.016
- log2 fold change [2]: 0.023
- log2 fold change [3]: 0.067
- log2 fold change [4]: -0.157
- log2 fold change [5]: 0.064
- log2 fold change [6]: -0.023
- log2 fold change [7]: -0.033
- log2 fold change [8]: 0.019
- log2 fold change [9]: -0.041
- log2 fold change [10]: 0.003
- log2 fold change [11]: 0.1
- log2 fold change [12]: 0.003
- log2 fold change [13]: 0.066
- log2 fold change [14]: 0.047
- log2 fold change [15]: 0.006
- log2 fold change [16]: 0.008
- log2 fold change [17]: -0.342
- log2 fold change [18]: 0.165
- log2 fold change [19]: 0.018
- log2 fold change [20]: 0.038

Target: PI4KB (UniProt Q9UBF8)
UniProt Q9UBF8, sequence (Q9UBF8 whole entry, looked up): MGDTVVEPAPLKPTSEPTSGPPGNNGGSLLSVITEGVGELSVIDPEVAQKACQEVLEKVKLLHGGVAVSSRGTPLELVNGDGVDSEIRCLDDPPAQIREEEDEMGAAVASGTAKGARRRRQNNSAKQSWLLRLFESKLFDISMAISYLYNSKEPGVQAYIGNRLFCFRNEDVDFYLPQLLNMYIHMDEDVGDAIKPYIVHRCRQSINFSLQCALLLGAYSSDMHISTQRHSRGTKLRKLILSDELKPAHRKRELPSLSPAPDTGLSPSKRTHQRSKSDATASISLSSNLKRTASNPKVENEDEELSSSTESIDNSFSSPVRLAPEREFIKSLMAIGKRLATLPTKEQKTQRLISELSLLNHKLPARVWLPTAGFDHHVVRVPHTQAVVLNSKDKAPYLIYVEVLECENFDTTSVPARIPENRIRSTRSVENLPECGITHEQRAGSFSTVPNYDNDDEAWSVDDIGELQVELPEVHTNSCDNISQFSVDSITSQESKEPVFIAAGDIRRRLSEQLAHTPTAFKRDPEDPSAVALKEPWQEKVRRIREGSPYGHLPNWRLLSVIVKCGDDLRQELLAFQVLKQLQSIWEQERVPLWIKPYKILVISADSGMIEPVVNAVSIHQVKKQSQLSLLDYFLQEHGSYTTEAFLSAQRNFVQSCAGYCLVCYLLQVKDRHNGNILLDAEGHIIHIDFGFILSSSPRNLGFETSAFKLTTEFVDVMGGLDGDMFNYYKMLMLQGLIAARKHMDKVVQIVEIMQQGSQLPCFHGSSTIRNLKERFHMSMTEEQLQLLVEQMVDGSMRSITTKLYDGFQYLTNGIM
- log2 fold change [1]: -0.044
- log2 fold change [2]: 0.208
- log2 fold change [3]: 0.021
- log2 fold change [4]: -0.021
- log2 fold change [5]: -0.004
- log2 fold change [6]: -0.015
- log2 fold change [7]: -0.018
- log2 fold change [8]: 0.022
- log2 fold change [9]: 0
- log2 fold change [10]: 0.012
- log2 fold change [11]: 0.222 (active)
- log2 fold change [12]: 0.011
- log2 fold change [13]: -0.051
- log2 fold change [14]: 0.049
- log2 fold change [15]: -0.026
- log2 fold change [16]: -0.016
- log2 fold change [17]: -0.038
- log2 fold change [18]: 0.134
- log2 fold change [19]: -0.006
- log2 fold change [20]: 0.012

Target: PRKACA (UniProt P17612)
- log2 fold change [1]: 0.021
- log2 fold change [2]: 0.767 (active)
- log2 fold change [3]: 0.029
- log2 fold change [4]: -0.106
- log2 fold change [5]: -0.045
- log2 fold change [6]: 0.059
- log2 fold change [7]: -0.046
- log2 fold change [8]: -0.118
- log2 fold change [9]: -0.008
- log2 fold change [10]: -0.057
- log2 fold change [11]: -0.036
- log2 fold change [12]: -0.016
- log2 fold change [13]: 0.006
- log2 fold change [14]: 0.095
- log2 fold change [15]: -0.043
- log2 fold change [16]: -0.081
- log2 fold change [17]: -0.418
- log2 fold change [18]: 0.351
- log2 fold change [19]: -0.075
- log2 fold change [20]: 0.216

Target: PDIA4 (UniProt P13667)
UniProt P13667, sequence (P13667 whole entry, looked up): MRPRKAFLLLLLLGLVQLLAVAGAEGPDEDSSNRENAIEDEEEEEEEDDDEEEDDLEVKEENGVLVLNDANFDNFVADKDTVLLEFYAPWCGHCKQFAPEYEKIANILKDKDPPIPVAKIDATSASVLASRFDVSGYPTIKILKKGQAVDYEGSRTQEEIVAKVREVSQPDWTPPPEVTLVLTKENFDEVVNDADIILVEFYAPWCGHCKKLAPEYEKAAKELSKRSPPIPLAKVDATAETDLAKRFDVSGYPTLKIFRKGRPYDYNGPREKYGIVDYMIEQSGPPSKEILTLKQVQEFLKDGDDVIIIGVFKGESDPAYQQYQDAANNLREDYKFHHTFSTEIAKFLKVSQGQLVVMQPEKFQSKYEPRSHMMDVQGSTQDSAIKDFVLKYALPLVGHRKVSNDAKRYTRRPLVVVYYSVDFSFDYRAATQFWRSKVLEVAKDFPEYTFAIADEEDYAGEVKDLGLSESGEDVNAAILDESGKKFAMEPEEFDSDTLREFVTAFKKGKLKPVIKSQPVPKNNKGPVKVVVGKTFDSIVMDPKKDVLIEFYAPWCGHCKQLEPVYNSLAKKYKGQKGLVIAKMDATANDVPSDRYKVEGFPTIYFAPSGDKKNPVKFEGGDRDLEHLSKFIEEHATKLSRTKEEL
- log2 fold change [1]: 0.006
- log2 fold change [2]: -0.008
- log2 fold change [3]: -0.016
- log2 fold change [4]: 0.011
- log2 fold change [5]: 0.001
- log2 fold change [6]: -0.01
- log2 fold change [7]: 0.021
- log2 fold change [8]: -0.038
- log2 fold change [9]: 0.011
- log2 fold change [10]: 0.007
- log2 fold change [11]: -0.007
- log2 fold change [12]: -0.02
- log2 fold change [13]: -0.028
- log2 fold change [14]: 0.017
- log2 fold change [15]: 0.012
- log2 fold change [16]: -0.008
- log2 fold change [17]: 0.036
- log2 fold change [18]: -0.045
- log2 fold change [19]: 0.012
- log2 fold change [20]: 0

Target: PTK2 (UniProt Q05397)
UniProt Q05397, sequence (Q05397 whole entry, looked up): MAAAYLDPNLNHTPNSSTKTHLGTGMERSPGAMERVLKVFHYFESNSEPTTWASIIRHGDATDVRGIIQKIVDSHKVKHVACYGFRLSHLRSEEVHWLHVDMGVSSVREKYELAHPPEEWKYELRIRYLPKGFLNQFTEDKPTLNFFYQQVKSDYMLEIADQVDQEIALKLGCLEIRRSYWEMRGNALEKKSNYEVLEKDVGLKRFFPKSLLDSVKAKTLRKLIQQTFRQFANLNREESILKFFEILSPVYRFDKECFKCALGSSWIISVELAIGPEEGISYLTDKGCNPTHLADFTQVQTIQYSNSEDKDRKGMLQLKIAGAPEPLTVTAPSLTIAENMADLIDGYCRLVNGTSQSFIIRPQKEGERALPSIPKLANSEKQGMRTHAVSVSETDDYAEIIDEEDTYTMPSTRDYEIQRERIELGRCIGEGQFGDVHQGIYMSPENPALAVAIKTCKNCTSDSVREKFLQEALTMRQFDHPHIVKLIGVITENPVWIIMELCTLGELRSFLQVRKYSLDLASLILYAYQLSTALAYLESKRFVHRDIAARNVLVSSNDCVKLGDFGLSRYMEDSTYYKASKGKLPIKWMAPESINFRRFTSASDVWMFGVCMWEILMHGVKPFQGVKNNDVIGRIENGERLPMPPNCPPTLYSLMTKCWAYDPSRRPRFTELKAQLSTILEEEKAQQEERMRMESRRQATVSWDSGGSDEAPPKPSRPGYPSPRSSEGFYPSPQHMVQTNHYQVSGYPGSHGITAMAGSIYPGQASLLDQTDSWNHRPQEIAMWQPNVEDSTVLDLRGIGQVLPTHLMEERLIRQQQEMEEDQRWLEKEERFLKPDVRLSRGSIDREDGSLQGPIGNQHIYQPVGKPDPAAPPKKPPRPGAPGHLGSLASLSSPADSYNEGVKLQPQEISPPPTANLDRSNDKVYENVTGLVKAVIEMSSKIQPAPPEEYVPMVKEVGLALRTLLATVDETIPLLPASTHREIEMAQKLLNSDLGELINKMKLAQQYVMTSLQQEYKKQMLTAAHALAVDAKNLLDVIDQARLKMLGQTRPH
- log2 fold change [1]: 0.085
- log2 fold change [2]: 0.188
- log2 fold change [3]: -0.002
- log2 fold change [4]: 0.044
- log2 fold change [5]: -0.015
- log2 fold change [6]: -0.024
- log2 fold change [7]: 0.011
- log2 fold change [8]: -0.054
- log2 fold change [9]: -0.007
- log2 fold change [10]: -0.128
- log2 fold change [11]: 0.017
- log2 fold change [12]: -0.091
- log2 fold change [13]: -0.015
- log2 fold change [14]: 0.352
- log2 fold change [15]: 0.145
- log2 fold change [16]: 0.044
- log2 fold change [17]: -0.001
- log2 fold change [18]: 0.056
- log2 fold change [19]: -0.023
- log2 fold change [20]: 0.039

Target: PCBP2 isoform 8 (UniProt Q15366)
UniProt Q15366, sequence (Q15366 whole entry, looked up): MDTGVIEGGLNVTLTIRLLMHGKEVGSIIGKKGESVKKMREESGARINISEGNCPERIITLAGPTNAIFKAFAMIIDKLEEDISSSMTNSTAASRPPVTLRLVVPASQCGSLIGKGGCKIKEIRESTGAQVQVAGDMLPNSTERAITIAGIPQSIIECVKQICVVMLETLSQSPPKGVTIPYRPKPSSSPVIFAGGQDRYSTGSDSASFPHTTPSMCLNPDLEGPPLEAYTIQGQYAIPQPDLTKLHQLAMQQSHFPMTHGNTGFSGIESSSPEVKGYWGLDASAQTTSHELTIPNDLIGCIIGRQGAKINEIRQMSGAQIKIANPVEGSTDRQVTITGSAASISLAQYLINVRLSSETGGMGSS
- log2 fold change [1]: 0.15
- log2 fold change [2]: 0.003
- log2 fold change [3]: -0.003
- log2 fold change [4]: -0.041
- log2 fold change [5]: -0.005
- log2 fold change [6]: -0.011
- log2 fold change [7]: -0.007
- log2 fold change [8]: 0.071
- log2 fold change [9]: -0.05
- log2 fold change [10]: -0.043
- log2 fold change [11]: 0.078
- log2 fold change [12]: 0.051
- log2 fold change [13]: 0.016
- log2 fold change [14]: 0.001
- log2 fold change [15]: -0.05
- log2 fold change [16]: -0.152
- log2 fold change [17]: 0.054
- log2 fold change [18]: -0.003
- log2 fold change [19]: -0.018
- log2 fold change [20]: -0.045

Target: PCBP2 isoform 3 (UniProt Q15366)
- log2 fold change [1]: -0.007
- log2 fold change [2]: 0.025
- log2 fold change [3]: 0.021
- log2 fold change [4]: 0.022
- log2 fold change [5]: -0.019
- log2 fold change [6]: -0.034
- log2 fold change [7]: 0.06
- log2 fold change [8]: -0.017
- log2 fold change [9]: -0.016
- log2 fold change [10]: -0.017
- log2 fold change [11]: -0.059
- log2 fold change [12]: -0.004
- log2 fold change [13]: -0.006
- log2 fold change [14]: -0.021
- log2 fold change [15]: -0.003
- log2 fold change [16]: 0.057
- log2 fold change [17]: -0.022
- log2 fold change [18]: -0.002
- log2 fold change [19]: -0.017
- log2 fold change [20]: -0.006
